# Source: PubChem BioAssay (NCATS)
# Results filed as inconclusive are left out. Some compounds were tested as several samples or in several runs, with calls that do not always agree. A number with no mark means an inactive call. The source made the active and inactive calls. The call rests on the fitted dose curve; in most records, active means well fitted inhibition curve with a large enough effect; inconclusive means small, poorly fitted or top-dose-only effect; inactive means flat fitted curve, though single readings scatter.
# Columns and labels:
# Assay in all cases: Cytotoxic Profiling of Annotated Libraries Using Quantitative High-Throughput Screening (AID 1296008); further: nearly all actives have a fitted effect of over 60% in size
# Conditions in all cases: Five cell lines viability, CellTiter-Glo ATP luminescence, 48-72 h; max response: hits give low values
# CRL-7250 = normal cell line; test system: CRL-7250
# Summary of the method: (§1)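 Cytotoxicity was measured as CellTiter-Glo ATP luminescence, read after 10 min at room temperature. Compound treatment of the cells lasted 48 or 72 hr at 37 degrees Celsius in a qHTS format.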
# HEK293 = test system: HEK293
# Summary of the method: as §1
# HaCat = test system: HaCat
# Summary of the method: as §1
# KB-3-1 = test system: KB-3-1
# Summary of the method: as §1
# NIH3T3 = test system: NIH3T3
# Summary of the method: as §1
# On the % scale 0 is the no-effect control and ±100 the full control effect; potency means the concentration at half of the fitted maximal effect.
smiles,measurement,setting,value
C[C@@H]1C[C@@H]2O[C@H]2/C=C\C=C\C(=O)Cc2c(Cl)c(O)cc(O)c2C(=O)O1,Potency,CRL-7250,4.53 µM (active)
same,Potency,HEK293,0.286 µM (active)
same,Potency,HaCat,3.6 µM (active)
same,Potency,KB-3-1,2.27 µM (active)
C=C1C(=O)OC2C1CCC(=C)C1CC(OC(C)=O)C(=C)C12 (configuration not stated),Potency,CRL-7250,18.4 µM (active)
same,Potency,HEK293,11.6 µM (active)
same,max response,HaCat,-12%
same,max response,KB-3-1,1.53%
CNS(=O)(=O)c1ccccc1Nc1nc(Nc2ccc(N3CCN(C)CC3)cc2OC)ncc1Cl,Potency,CRL-7250,1.46 µM (active)
same,Potency,HEK293,1.3 µM (active)
same,Potency,HaCat,2.59 µM (active)
same,Potency,KB-3-1,0.92 µM (active)
CN(CCc1ccc(Nc2ncc(-c3cccnc3)s2)cc1)Cc1ccccc1,max response,CRL-7250,-10.2%
same,Potency,HEK293,7.31 µM (active)
same,max response,HaCat,-1.85%
same,max response,KB-3-1,-12.1%
O=C(CC(c1ccccc1)c1ccccc1)N1CCN(C(c2ccccc2)c2ccccc2)CC1,max response,CRL-7250,-24.4%
same,Potency,HEK293,20.6 µM (active)
same,max response,HaCat,-29%
same,Potency,KB-3-1,18.4 µM (active)
NC(=O)[C@H]1CCS[C@@H]2C[C@]3(CCCN3C(=O)Cc3ccc(NC(=O)COc4ccc(Cl)cc4Cl)cc3)C(=O)N12,max response,CRL-7250,-14.3%
same,Potency,HEK293,7.41 µM (active)
same,Potency,HaCat,18.6 µM (active)
same,max response,HaCat,-24.7%
same,Potency,NIH3T3,11.7 µM (active)
CC(=O)O[C@@](C)(C(=O)/C=C/C(C)(C)O)[C@H]1[C@H](O)C[C@@]2(C)[C@@H]3CC=C4[C@@H](C=C(O)C(=O)C4(C)C)[C@]3(C)C(=O)C[C@]12C,Potency,CRL-7250,2.82 µM (active)
same,Potency,HEK293,5.63 µM (active)
same,Potency,HaCat,1.42 µM (active)
same,Potency,KB-3-1,1 µM (active)
N#Cc1ccc2[nH]cc(CCCCN3CCN(c4ccc5oc(C(N)=O)cc5c4)CC3)c2c1,max response,CRL-7250,-7.54%
same,Potency,HEK293,8.2 µM (active)
same,max response,HaCat,-11.5%
same,max response,KB-3-1,-15.8%
COc1cccc(-c2cc(NCc3ccc4c(c3)OCO4)nc(N)n2)c1,Potency,CRL-7250,0.92 µM (active)
same,Potency,HEK293,0.184 µM (active)
same,max response,HaCat,-46.3%
same,Potency,KB-3-1,0.231 µM (active)
FC(F)(F)c1cc(-c2ncn(/C=C\c3nnco3)n2)cc(C(F)(F)F)c1,max response,CRL-7250,-13.3%
same,Potency,HEK293,3.26 µM (active)
same,max response,HaCat,-20%
same,max response,KB-3-1,-19.3%
O=C(O)c1cc2cccc([N+](=O)[O-])c2[nH]1,max response,CRL-7250,-12.6%
same,max response,HEK293,2.87%
same,max response,HaCat,-11.1%
same,max response,KB-3-1,5.58%
CC[C@]1(O)CC2CN(CCc3c([nH]c4ccccc34)[C@@](C(=O)OC)(c3cc4c(cc3OC)N(C)[C@H]3[C@@](O)(C(=O)OC)[C@H](OC(C)=O)[C@]5(CC)C=CCN6CC[C@]43[C@@H]65)C2)C1 (some centres not stated),Potency,CRL-7250,0.259 µM (active)
same,Potency,HEK293,0.0651 µM (active)
same,max response,HaCat,4.47%
same,Potency,KB-3-1,0.0366 µM (active)
Cc1cc2c(F)c(Oc3ncnn4cc(OCC(C)O)c(C)c34)ccc2[nH]1 (configuration not stated),max response,CRL-7250,-24.6%
same,Potency,HEK293,5.8 µM (active)
same,max response,HaCat,-0.656%
same,max response,KB-3-1,-12.6%
CCOc1cc(C(=O)N2CCC(N3CCN(C)CC3)CC2)ccc1Nc1ncc2c(n1)N(C1CCCC1)c1ccccc1C(=O)N2C,Potency,CRL-7250,10.3 µM (active)
same,Potency,HEK293,11.6 µM (active)
same,max response,HaCat,-1.5%
same,Potency,KB-3-1,23.1 µM (active)
C=C1C(=O)OC2CC(C)=C(C(C)CCCO)C(O)C12 (configuration not stated),outcome,CRL-7250,inactive
same,max response,HEK293,-3.2%
same,max response,HaCat,-11.4%
same,outcome,KB-3-1,inactive
C=C1[C@@H]2CC[C@@H]3[C@@](CCC4C(C(=O)O)(C(=O)O)C[C@@H](O[C@@H]5O[C@H](CO)[C@@H](O)[C@H](O)[C@H]5OC(=O)CC(C)C)C[C@]43C)(C2)[C@H]1O (some centres not stated),max response,CRL-7250,-6.97%
same,max response,HEK293,-0.701%
same,max response,HaCat,2.26%
same,outcome,KB-3-1,inactive
COc1cc2nc(N3CCCC3)nc(NCCCCCN3CCCC3)c2cc1OC,Potency,CRL-7250,20.6 µM (active)
same,Potency,HEK293,4.61 µM (active)
same,Potency,HaCat,18.4 µM (active)
same,Potency,KB-3-1,16.4 µM (active)
O=C(O)c1cc(-c2c(-c3ccccc3)nn3ccccc23)n[nH]c1=O,outcome,CRL-7250,inactive
same,max response,HEK293,-2.65%
same,max response,HaCat,-37.3%
same,outcome,KB-3-1,inactive
same,max response,NIH3T3,-3.95%
COc1cc(C)c(C(=O)Oc2cc(C)c(C(=O)Oc3cc(C)c(C(=O)NC(C)C(=O)O)c(O)c3)c(O[C@@H]3O[C@H](CO)[C@@H](O)[C@H](O)[C@H]3OC(C)=O)c2)c(OC)c1 (some centres not stated),max response,CRL-7250,-13.8%
same,max response,HEK293,-3.13%
same,max response,HaCat,-13.9%
same,max response,KB-3-1,-6.88%
CO[C@H]1/C=C/C=C/C=C/C[C@H](OC(=O)[C@@H](C)NC(=O)C2CCCCC2)[C@H](C)[C@@H](O)/C(C)=C/CCc2cc(O)cc(c2)NC(=O)C1,Potency,CRL-7250,0.306 µM (active)
same,Potency,HEK293,0.343 µM (active)
same,Potency,HaCat,1.09 µM (active)
same,Potency,KB-3-1,0.544 µM (active)
CC(c1ncncc1F)C(O)(Cn1cncn1)c1ccc(F)cc1F (configuration not stated),outcome,CRL-7250,inactive
same,max response,HEK293,-0.4%
same,max response,HaCat,-2.25%
same,max response,KB-3-1,0.345%
same,max response,NIH3T3,-5.84%
CC(=O)O[C@H]1C[C@@](O)(C(C)C)C2[C@@H](OC(=O)c3ccc(O)cc3)C[C@@]3(C)O[C@H]3C[C@]21C (some centres not stated),max response,CRL-7250,-0.746%
same,max response,HEK293,-5.37%
same,max response,HaCat,-5.18%
same,max response,KB-3-1,2.79%
same,max response,NIH3T3,-4.8%
